The panel holds about 79,000 compounds, 15% with a hit somewhere; the sample as a whole holds those more often. Calls of active or inactive are those of the source. Cut-off read from the data, not from the text of the source: active = growth inhibition above about 70%; inactive = the rest.

The nature of one experiment: NCI Yeast Anticancer Drug Screen. Data for the sgs1 mgt1 strain (AID 161).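 Note: 0% = growth of cultures given vehicle only.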 The conditions noted are these: S. cerevisiae sgs1 mgt1 strain, at 50.0 µM, stronger effect = higher value. The method, boiled down: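 Test agents were incubated with a DNA-repair-mutant yeast strain. Growth was then read and compared against vehicle-treated controls.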
`COC1CC(NC(=O)c2ccccc2)C(O)C(C)O1` (stereo not given): the growth inhibition is 11.6% (inactive).

Take `C1CCN=C(N2CCCCCC2)CC1`: the growth inhibition is -5.8% (inactive).

In the case of `O=C(O)CC1(c2ccccc2)CCCCC1`, the growth inhibition was 0.65% (inactive).

For `C#CC(C)(C)Oc1cc(O)c2c(=O)c3ccccc3n(C)c2c1`, the growth inhibition is 12.2% (inactive).

As to `O=C(CCSC(=S)Nc1ccc(Cl)cc1)NNc1ccccc1`, the growth inhibition was -0.65% (inactive).

For the compound `CCCCCCCCCCCCSC1=C(OC)C(=O)C(OC)=C(OC)C1=O`, the growth inhibition was 26.6% (inactive).

On to `CC1=C(O)c2cc3c(cc2C(=O)C1=O)OCO3`, for which the growth inhibition is -15% (inactive).

`Cc1ccc(-c2nc(-c3nccc4ccccc34)oc2-c2ccccc2)cc1`: the growth inhibition was -45.4% (inactive).

As to `CCCN(CCN(CC)CC)C(=O)N(CC)CC`, the growth inhibition is 3.2% (inactive).

For the compound `C=CCOC(=O)NC(CCC(=O)OC)C(=O)O` (stereo not given), the growth inhibition is -6.25% (inactive).

In the case of `O=C1CCC(=O)N1Cc1ccccc1N=[N+]([O-])c1ccccc1CN1C(=O)CCC1=O`, the growth inhibition is 1.75% (inactive).

With `CC12CC(=O)C3C(CCC4=CC(=O)CCC43C)C1CC=C2CC(=O)O` (stereo not given), the growth inhibition is -23.4% (inactive).

For the compound `CC(C)C(=O)/C=C/c1ccc(Br)cc1`, the growth inhibition was 1% (inactive).

Consider `O=C(O)C1CC=CCC1C(=O)Nc1cccc(O)c1` (stereo not given), for which the growth inhibition is -51.7% (inactive).

`Cc1ccc(S(=O)(=O)Nc2ccc(O)cc2)cc1`: the growth inhibition is -15.2% (inactive).

As for `Cc1cc(/C=N/NC(=O)c2ccccc2NC(=O)c2ccccc2Cl)ccc1O`, the growth inhibition was 39.2% (inactive).

As to `COc1ccc(N2NC(c3ccccc3)(c3ccccc3)C(C)C2=O)cc1` (stereo not given), the growth inhibition is 40.4% (inactive).

Regarding `Fc1ccccc1/C=C/c1cnnc2ccccc12`, the growth inhibition was 16.1% (inactive).

For the compound `CC(/C=N/NC1=NCCCN1)=N\NC1=NCCCN1`, the growth inhibition is -14.3% (inactive).

For the compound `CCOC(=O)C(NC(=O)Nc1ccccc1F)(OC)C(F)(F)F` (stereo not given), the growth inhibition is -75.4% (inactive).

As to `C[C@]12CCC(=O)C=C1CC[C@@H]1[C@@H]2CC[C@@]2(C)[C@H]1CC[C@]2(O)C(=O)CCC#N`, the growth inhibition is 17.1% (inactive).

As to `Cc1c(C)c(O)c2c(c1C)C(C)C(=O)OC2=O` (stereo not given), the growth inhibition was -13.2% (inactive).

Take `NNC(=O)C(=O)NN=C(C(Cl)(Cl)CO)C(Cl)(Cl)CO`: the growth inhibition is 15.1% (inactive).

With `C/C(=N\NC(=S)Nc1ccc([N+](=O)[O-])cc1S(=O)(=O)O)c1ccccn1`, the growth inhibition was -5.85% (inactive).

For `CCCCCCCCCCCCCBr`, the growth inhibition is 13.2% (inactive).

For `O=C1Nc2ccccc2/C1=N\[O-].O=C1Nc2ccccc2/C1=N\[O-].[Cu+2]`, the growth inhibition was -30.5% (inactive).

With `c1ccc2c(c1)N=C(c1ccc3ccccc3c1)CC(c1cccc3ccccc13)S2` (stereo not given), the growth inhibition is -33.1% (inactive).

Regarding `COc1cc(=O)n2c3ccccc3n(C)c2c1C#N`, the growth inhibition is -0.95% (inactive).

Regarding `CCCCCC(=O)OC(C)COc1ccccc1` (stereo not given), the growth inhibition was 20.8% (inactive).

As for `Cc1c(F)cccc1NC(=O)OC(C)C`, the growth inhibition was -0.7% (inactive).

With `Cc1cc(C(F)(F)F)nc2nc3ccccc3n12`, the growth inhibition is -0.15% (inactive).

On to `CSc1nc2ncnc(N(C)C)c2[nH]1`, for which the growth inhibition was -8.5% (inactive).

On to `N=C(N)SCc1cccc(Cl)c1`, for which the growth inhibition is -4.55% (inactive).

For the compound `O=c1c2ccccc2[nH]c2ccc(Br)cc12`, the growth inhibition is 3.8% (inactive).

Regarding `COc1c(C)c(OCC=C(C)C)cc(CO)c1CO`, the growth inhibition is -13.9% (inactive).

On to `O=C(N=Nc1c(O)[nH]c2ccccc12)C(=O)N=Nc1c(O)[nH]c2ccccc12`, for which the growth inhibition was 9.5% (inactive).

`O=C(O)/C=C(/C(=O)O)c1cccn1Cc1ccccc1`: the growth inhibition is 19.6% (inactive).

For the compound `O=C(CC1=NC2NN(c3ccccc3)C(=O)C2=C1CC(=O)c1ccc([N+](=O)[O-])cc1)c1ccc([N+](=O)[O-])cc1` (stereo not given), the growth inhibition was 3.4% (inactive).

For `CC(C)c1ccc2nc3ccc(C(=O)NCCN(C)C)cn3c(=O)c2c1`, the growth inhibition is -10.4% (inactive).

For the compound `CC(=O)Nc1c(Nc2ccc3c(=O)[nH]ccc3c2C)cc[nH]c1=O`, the growth inhibition is 17.1% (inactive).

The nature of a further experiment: NCI Yeast Anticancer Drug Screen. Data for the cln2 rad14 strain (AID 165).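 Note: 0% = growth equal to vehicle treated cultures.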 The conditions noted are these: S. cerevisiae cln2 rad14 strain, at 50.0 µM, stronger effect = higher value. The method, boiled down:
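cln2 rad14 yeast strain; compound exposure; growth inhibition read vs vehicle controls.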
In the case of `COC1CC(NC(=O)c2ccccc2)C(O)C(C)O1` (stereo not given), the growth inhibition was 10.6% (inactive).

`C1CCN=C(N2CCCCCC2)CC1`: the growth inhibition was -33% (inactive).

Regarding `O=C(O)CC1(c2ccccc2)CCCCC1`, the growth inhibition was -6.2% (inactive).

As for `C#CC(C)(C)Oc1cc(O)c2c(=O)c3ccccc3n(C)c2c1`, the growth inhibition was 5.3% (inactive).

With `O=C(CCSC(=S)Nc1ccc(Cl)cc1)NNc1ccccc1`, the growth inhibition was -30.4% (inactive).

Turning to `CCCCCCCCCCCCSC1=C(OC)C(=O)C(OC)=C(OC)C1=O`, the growth inhibition was -5.2% (inactive).

With `CC1=C(O)c2cc3c(cc2C(=O)C1=O)OCO3`, the growth inhibition was -15.6% (inactive).

In the case of `Cc1ccc(-c2nc(-c3nccc4ccccc34)oc2-c2ccccc2)cc1`, the growth inhibition was -28.4% (inactive).

Regarding `CCCN(CCN(CC)CC)C(=O)N(CC)CC`, the growth inhibition was -19.1% (inactive).

Consider `C=CCOC(=O)NC(CCC(=O)OC)C(=O)O` (stereo not given), for which the growth inhibition was -9.3% (inactive).

For `O=C1CCC(=O)N1Cc1ccccc1N=[N+]([O-])c1ccccc1CN1C(=O)CCC1=O`, the growth inhibition was -0.55% (inactive).

Consider `CC12CC(=O)C3C(CCC4=CC(=O)CCC43C)C1CC=C2CC(=O)O` (stereo not given), for which the growth inhibition was -3.85% (inactive).

For the compound `CC(C)C(=O)/C=C/c1ccc(Br)cc1`, the growth inhibition was 2.6% (inactive).

For `O=C(O)C1CC=CCC1C(=O)Nc1cccc(O)c1` (stereo not given), the growth inhibition is 38.5% (inactive).

With `Cc1ccc(S(=O)(=O)Nc2ccc(O)cc2)cc1`, the growth inhibition is -27% (inactive).

Take `Cc1cc(/C=N/NC(=O)c2ccccc2NC(=O)c2ccccc2Cl)ccc1O`: the growth inhibition is 11.9% (inactive).

With `COc1ccc(N2NC(c3ccccc3)(c3ccccc3)C(C)C2=O)cc1` (stereo not given), the growth inhibition was 5.2% (inactive).

Take `Fc1ccccc1/C=C/c1cnnc2ccccc12`: the growth inhibition is -20.4% (inactive).

On to `CC(/C=N/NC1=NCCCN1)=N\NC1=NCCCN1`, for which the growth inhibition was 8.25% (inactive).

Take `CCOC(=O)C(NC(=O)Nc1ccccc1F)(OC)C(F)(F)F` (stereo not given): the growth inhibition is -4.3% (inactive).

In the case of `C[C@]12CCC(=O)C=C1CC[C@@H]1[C@@H]2CC[C@@]2(C)[C@H]1CC[C@]2(O)C(=O)CCC#N`, the growth inhibition was -33.4% (inactive).

As to `Cc1c(C)c(O)c2c(c1C)C(C)C(=O)OC2=O` (stereo not given), the growth inhibition was 10% (inactive).

`NNC(=O)C(=O)NN=C(C(Cl)(Cl)CO)C(Cl)(Cl)CO`: the growth inhibition was 14.1% (inactive).

Consider `C/C(=N\NC(=S)Nc1ccc([N+](=O)[O-])cc1S(=O)(=O)O)c1ccccn1`, for which the growth inhibition is -2.35% (inactive).

As to `CCCCCCCCCCCCCBr`, the growth inhibition was 19.9% (inactive).

As for `O=C1Nc2ccccc2/C1=N\[O-].O=C1Nc2ccccc2/C1=N\[O-].[Cu+2]`, the growth inhibition is -0.3% (inactive).

In the case of `c1ccc2c(c1)N=C(c1ccc3ccccc3c1)CC(c1cccc3ccccc13)S2` (stereo not given), the growth inhibition was 33.1% (inactive).

In the case of `COc1cc(=O)n2c3ccccc3n(C)c2c1C#N`, the growth inhibition is -0.25% (inactive).

On to `CCCCCC(=O)OC(C)COc1ccccc1` (stereo not given), for which the growth inhibition is -10.8% (inactive).

As to `Cc1c(F)cccc1NC(=O)OC(C)C`, the growth inhibition was -50.8% (inactive).

Consider `Cc1cc(C(F)(F)F)nc2nc3ccccc3n12`, for which the growth inhibition is -3.7% (inactive).

For the compound `CSc1nc2ncnc(N(C)C)c2[nH]1`, the growth inhibition is 2.45% (inactive).

Turning to `N=C(N)SCc1cccc(Cl)c1`, the growth inhibition is -82.1% (inactive).

In the case of `O=c1c2ccccc2[nH]c2ccc(Br)cc12`, the growth inhibition was -6.1% (inactive).

Turning to `COc1c(C)c(OCC=C(C)C)cc(CO)c1CO`, the growth inhibition is -8.15% (inactive).

Take `O=C(N=Nc1c(O)[nH]c2ccccc12)C(=O)N=Nc1c(O)[nH]c2ccccc12`: the growth inhibition was -1.1% (inactive).

Turning to `O=C(O)/C=C(/C(=O)O)c1cccn1Cc1ccccc1`, the growth inhibition was 17.4% (inactive).

In the case of `O=C(CC1=NC2NN(c3ccccc3)C(=O)C2=C1CC(=O)c1ccc([N+](=O)[O-])cc1)c1ccc([N+](=O)[O-])cc1` (stereo not given), the growth inhibition is 2.7% (inactive).

Consider `CC(C)c1ccc2nc3ccc(C(=O)NCCN(C)C)cn3c(=O)c2c1`, for which the growth inhibition was 2.65% (inactive).

Consider `CC(=O)Nc1c(Nc2ccc3c(=O)[nH]ccc3c2C)cc[nH]c1=O`, for which the growth inhibition was 14.5% (inactive).

(Values after PubChem BioAssay (NCI).)
